The sequences below were run on VDR:RXRa (NR concentration 270 nM, RXRa partner concentration 90 nM) (assay: PBM binding z-score (relative to random genomic background probes); higher = stronger binding; sequences stand for … in GC…GCGATTGACAGCGTAGAATGAAGG).
Description: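 Protein-binding microarray (Agilent 4x180K custom design, double-stranded 60-nt probes: 5' GC cap, 34-nt variable region, 24-nt constant primer region; full probe sequence given). Purified or IVT nuclear receptor:RXRα heterodimers (3:1 NR:RXRα, mostly 270:90 nM) or homodimers were incubated for 1 h in PBS with 2% milk and no ligand, then detected with Alexa488 antibodies. Fluorescence from o1-orientation probes (~5 replicates averaged) was converted to z-scores against 500 random hg19 background probes. Variable regions are seed direct-repeat (DR0–DR5) sites, all their single-nucleotide variants and half-site ablations.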

Sequence | PBM binding z-score
TCTAGTTGGTCTCGGAGGTCACACACGACGGGTA | 3.75
ATCGAAAGGTCGAGGTGAGTATTGAGAAAGGGAA | 2.46
TCTTCTAGATCAAAGGTTAAGAAAGCCGAAGCCT | 1.58
ACTAGCAGGCCTAGGGTCACTCAAGATTAGTCCG | 2.03
GCGACTGGGGCATCAGAAGGTTACCATAACTTAA | 0.169
TCGAGTAGGGTAGTCGGGGCATTCAGCCAACATA | 0.167
GGAACGAGGGCATTCGCGTTGATAGCATGGCGAT | 1.53
CAGCCTTGGTCAGGGCCAGTATAGGAGGAACGTT | -0.707
TCTGCTAGGCCAACGATGGTCAGCTAATCTGCTA | -0.596
GGAACGAGGGCAAAGTTGACAGCATCTGTCGACG | 1.6
CCGAGTAGGTTATGGGGAATTCAGGCAACGGTGA | 0.0968
CCTACTGGGCCATTCGGAGGTCATTGATCATATG | 3.03
ACTAGCAGGCCAAGTTTGGCTCACTCAAACAAAG | -0.767
CGTCAAAGTCCAACTAAGGTAACGTAAAGCACGC | 0.393
CGAACTAGGTCACGGACAGTGAATCTCCGCACGC | 2.74
GTACCAAGGTGAATAGGTCGTTGACGAGTAGGCG | 0.987
CCTCGTTGGTCAGGAGGTCACACACCGGATATGA | 3.77
CGAGACAGGTGAGAAGGTAACTCAGCCTCGATTA | -0.375
ACATACGGGTCAACGAGGTTATAGCACGCGTATA | 7.57
CGTCCAAGGTCAAATGTCAGTGAAGAGATGACGG | 4.67

Sequence | PBM binding z-score
TAGCCTAGGTCATGCGGGCTAGTATAGTGTCGGC | 2.11
CGTCCATGGTCAAAGGTCAGTGAAGAGATGACGG | 3.39
ATATGTAGGTTAGCTGGGGTCGTTCAGACTAGGC | 4.67
AATCCAGGGTCACTAGGCCAGAGTAGGTACGAAT | 4.31
TGAATGAGGTTATAAGATCAGAGAACGTTGCAAA | 0.965
GCGACTCGGGCAAAGCAGGTTACCATAAGGTTGG | -0.491
CGAACTAGGTCCAGGACAGTGAATCTCCGCACGC | -0.573
ACTAGTTGGTCAGCTGAGGTTACACACAATTCGG | 1.59
CCTAGCAGGCCAATCTGGGTCACTCCAGGCTTGA | 0.284
TCTCAGAGGACACGAAGGTCAGAGCTTTCCAGAG | 2.75
AATACAGGGTCAGCGTAGGCCAGAGTACGCACAG | 3.44
CGAACTAGGCCATCCAGGACAGTGAATACATTGA | 0.0871
CGTCCAAGTTCAAAGGTCAGTGAAGAGATGACGG | 6.37
ATAGAAAGGTCGACGAGGTGAGTATACACCGTTT | 5.01
CCTTACGGCTCACTCCAGGTTATAGCATCGGAGT | 0.016
AGAATGAGGTTATGATCAGGGAAACAGAATACAT | 1.11
TCATATAGGTAATACAGGTGACAGTCGGCATCTA | 0.922
GATACAGGGCCAGCTAGAGGCCAGAGTATGGAAA | -0.843
GATACAGGGTCAAGGCCAAAGTACGCGTATTGAT | 4.44
TCATATAGATAAAGGTGAAAGTCGAACGATATGA | 0.945
